About 79,000 compounds went through this panel and 15% of them were active in at least one assay; those are over-represented in the sample as a whole. The source made the active and inactive calls. No stated cut-off is given here; in the data, active means growth inhibition above about 70%; inactive means the rest.
Columns and labels:
[1] = NCI Yeast Anticancer Drug Screen. Data for the rad50 strain (AID 155);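 further: 0% = growth of vehicle-only cultures of the same strain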; details: S. cerevisiae rad50 strain growth inhibition; at 50.0 µM; hits give high values
How it was run: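 Compounds were tested on a yeast strain with an engineered DNA damage repair alteration; the reported value is growth inhibition normalised to vehicle treatment.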

[2] = NCI Yeast Anticancer Drug Screen. Data for the mec2-1 strain (AID 157); details: S. cerevisiae mec2-1 strain, at 50.0 µM, hits give high values
How it was run: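 Each compound was tested on mec2-1 yeast, a strain altered in DNA damage repair or cell cycle control. Growth inhibition is reported relative to vehicle.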

[3] = NCI Yeast Anticancer Drug Screen. Data for the sgs1 mgt1 strain (AID 161);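 further: 0% = growth of cultures given vehicle only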; details: S. cerevisiae sgs1 mgt1 strain, at 50.0 µM, hits give high values
How it was run: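 Genetically altered yeast, compound exposure, growth inhibition relative to vehicle.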

[4] = NCI Yeast Anticancer Drug Screen. Data for the cln2 rad14 strain (AID 165);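 further: 0% = growth equal to vehicle treated cultures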; details: S. cerevisiae cln2 rad14 strain, at 50.0 µM, hits give high values
How it was run: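 Test compounds were added to cln2 rad14 yeast cultures; inhibition of growth was then determined by comparison with vehicle treatment.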

[5] = NCI Yeast Anticancer Drug Screen. Data for the bub3 strain (AID 167); details: S. cerevisiae bub3 mutant strain, at 50.0 µM, hits give high values
How it was run: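 Growth of a checkpoint-deficient yeast mutant is measured after compound exposure. Values represent inhibition relative to vehicle.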

[6] = NCI Yeast Anticancer Drug Screen. Data for the mlh1 rad18 strain (AID 175); details: S. cerevisiae mlh1 rad18 strain growth inhibition; at 50.0 µM; hits give high values
How it was run: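 Inhibition values reflect reduced growth of mutant yeast versus vehicle-treated controls following compound exposure; the mutations affect DNA damage repair.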

Measured: growth inhibition

O=C1NC(=O)C(c2ccsc2)(c2cccs2)N1 (stereo unspecified)
inactive: [1] 20.9% | [2] -9.3% | [3] 1% | [4] 14.3% | [5] 5.05% | [6] -1.65%

Clc1ccc(C=Nc2ccc3c(c2)Cc2ccccc2-3)c(Cl)c1
inactive: [1] -5.15% | [2] -33.6% | [3] -21.6% | [4] -3.85% | [5] -35.2% | [6] -2.4%

COC(=O)C1(CC(=O)Cc2ccccc2)NC(=S)NC(=O)C1C#N (stereo unspecified)
inactive: [1] 8.45% | [2] -7.7% | [3] -12.2% | [4] -12.1% | [5] -29.1% | [6] 4.8%

N#Cc1nc(/C=C/c2cccnc2)oc1N
inactive: [1] -1.9% | [2] 6.7% | [3] -8.1% | [4] -3.65% | [5] -6.55% | [6] -56.6%

CC(=Nc1ccccc1)NO
inactive: [1] 1.9% | [2] 14% | [3] 3.7% | [4] 3.5% | [5] -8.1% | [6] 2.1%

ClCC#CCCl
inactive: [1] 19.4% | [2] -10.9% | [3] 16.9% | [4] 4.3% | [5] -7.4% | [6] 5.1%

O=C(O)C(Br)C(Br)C(=O)Nc1ccc(F)cc1 (stereo unspecified)
active: [1] 99.7% | [2] 99.7% | [3] 99.7% | [4] 98.3% | [5] 99.7% | [6] 99.3%

Nc1ccc2c(c1)Oc1c(F)c(F)cc3c(=O)c(C(=O)O)cn-2c13
inactive: [1] 6.9% | [2] 11.2% | [3] 7.7% | [4] 16.1% | [5] 0% | [6] 48.1%

CCCCCCCCCCCCCCCCSc1ccc2ccccc2c1
inactive: [1] 37.9% | [2] -13.8% | [3] 41.3% | [4] -7.5% | [5] -3.45% | [6] 0.2%

COc1cc(C(C)C)c(Oc2c(C)c(OC)cc(C(C)C)c2O)cc1C (tested in a mixture with another compound)
inactive: [1] -7.5% | [2] -21.4% | [3] -9.6% | [4] -11.1% | [5] 7.9% | [6] 7.4%

N#Cc1cccc(-c2ccc(-c3ccccc3)o2)c1
inactive: [1] 31.6% | [2] 27.4% | [3] 27.1% | [4] -7.25% | [5] 60.9% | [6] 20.4%

COc1ccc(C2=CN(S(=O)(=O)c3ccc(C)cc3)CCc3ccccc32)cc1
inactive: [1] -31.4% | [2] -10.9% | [3] -31.8% | [4] -59.8% | [5] -6.6% | [6] -23.7%

O=c1c2c(sc3ccccc13)CCC2
inactive: [1] 1.95% | [2] 18.6% | [3] -1.55% | [4] 46.9% | [5] -11.8% | [6] -0.9%

CC1(C)C(=O)C(=Cc2ccco2)C1=O
inactive: [1] -18.9% | [2] 0.85% | [3] -23.4% | [4] 3.2% | [5] -14.2% | [6] 13%

O=C(Cc1nc2ccccc2nc1CC(=O)c1cccnc1)c1cccnc1
inactive: [1] 6.45% | [2] 18.4% | [3] 16.1% | [4] 23.1% | [5] -3.55% | [6] 25.9%

O=C(N/C(=C\c1ccccc1)C(=O)N1CCNCC1)c1ccccc1
inactive: [1] -1% | [2] 5.3% | [3] 0.65% | [4] -26.8% | [5] 1.15% | [6] 9.65%

N#CCc1ccc(Nc2cc(=O)[nH]c(=O)[nH]2)cc1
inactive: [1] -7.5% | [2] 1.5% | [3] 3.65% | [4] -35.1% | [5] -7.5% | [6] -7.55%

CC(=O)c1cccc(NC(=O)c2cccc(Cl)c2)c1
inactive: [1] -1.9% | [2] -4.3% | [3] 24.5% | [4] -16.1% | [5] 20.4% | [6] 20.9%

C=CCN1C(C)(C)NC(=S)C1(C)C
inactive: [1] -20.8% | [2] -4.9% | [3] -1.7% | [4] -5% | [5] -6% | [6] -2.35%

CC(C)N(C(=O)C12C3C4C5(C#N)C3C1(C#N)C5C42C#N)C(C)C (stereo unspecified)
inactive: [1] -10.4% | [2] -9.9% | [3] -21.8% | [4] 1.5% | [5] -0.7% | [6] -27.4%

Cc1cc(=O)n(-c2ccc([N+](=O)[O-])cc2)c(C)c1C(=O)O
inactive: [1] 3.25% | [2] -2.4% | [3] 4.85% | [4] -0.15% | [5] 7.9% | [6] -1.65%

CC(C)N1C(=O)c2ccccc2C1=O
inactive: [1] 26.8% | [2] 22.1% | [3] 14.7% | [4] 19.8% | [5] 15.1% | [6] 14.3%

CCN(CC)c1ccc2cc(C(=O)Nc3cccc4ccccc34)c(=N)oc2c1
inactive: [1] 14.4% | [2] 3.05% | [3] -10.2% | [4] -5.45% | [5] -25.9% | [6] -53.6%

C[N+]1(C)CCC(c2ccccc2)(c2ccccc2)C(O)C1 (stereo unspecified)
inactive: [1] -8.85% | [2] 40.7% | [3] 0% | [4] -0.2% | [5] -8.5% | [6] 1.5%

O=[N+]([O-])c1ccc2c(c1)C(=Nc1ccc(Cl)cc1)c1ccccc1-2
inactive: [1] -0.95% | [2] -8.6% | [3] -8% | [4] -32% | [5] 24.1% | [6] 5.45%

O=C(c1cccc(C(=O)N(c2ccccc2)C2CCCCC2)c1)N(c1ccccc1)C1CCCCC1
inactive: [1] -2.65% | [2] -6.35% | [3] -1.55% | [4] -6.65% | [5] -1.3% | [6] -27.9%

CC(=O)Nc1ccccc1O
inactive: [1] -4.75% | [2] -15.2% | [3] -0.85% | [4] -18.3% | [5] 0.35% | [6] 14.2%

CC(=O)C(C)CCOC1(C)OCCC1C (stereo unspecified)
inactive: [1] -7.4% | [2] 5.25% | [3] -13.1% | [4] -22.2% | [5] -36.4% | [6] 7%

COC(=O)C(Br)C(Br)c1ccc(OC)c(OC)c1 (stereo unspecified)
inactive: [1] -5.15% | [2] -9.8% | [3] 13.3% | [4] -30.6% | [5] 22.9% | [6] 16.2%

Cc1cc2c(cc1C)NC(=O)CC(c1ccccc1)=N2
inactive: [1] 18% | [2] -7.8% | [3] 4.15% | [4] 3.3% | [5] 28.9% | [6] 10.8%

N#Cc1cc2ccccc2c2ccccc12
inactive: [1] 8.6% | [2] -4.15% | [3] 5.85% | [4] 12.3% | [5] -11.2% | [6] 18.4%

C#CC(OC(=O)NC(C(=O)OC)C(C)C)(c1ccccc1)c1ccccc1 (stereo unspecified)
inactive: [1] 31.1% | [2] -10.3% | [3] 14.3% | [4] -4.85% | [5] 0.2% | [6] 7.55%

COc1ccc(C)cc1S(=O)(=O)c1ccc(C)cc1[N+](=O)[O-]
inactive: [1] 6.6% | [2] -2.85% | [3] 2.15% | [4] 34.5% | [5] 23.3% | [6] -15.4%

CCOC(=O)/C(O)=C(/C=N\C(=S)Nc1ccccc1Cl)C(=O)OCC
inactive: [1] -44% | [2] -55.3% | [3] -28.4% | [4] 5.35% | [5] -26.2% | [6] -41.4%

CCOc1ccc(C(=O)C=O)cc1
inactive: [1] 11.6% | [2] -5.65% | [3] 11.4% | [4] -0.7% | [5] 9.55% | [6] 27.2%

O=C(Nc1ccccc1Cl)Nc1ccccc1Br
inactive: [1] 16.8% | [2] 11.7% | [3] 14.7% | [4] 12.2% | [5] 6.8% | [6] -17.3%

COc1cccc(OC(=O)Nc2ccccc2)c1
inactive: [1] 2.6% | [2] -10.6% | [3] -9.85% | [4] -41.3% | [5] -20.6% | [6] 3.25%

CC(C)C(C(=O)O)C(=O)O
inactive: [1] 3.55% | [2] 10.5% | [3] 4.75% | [4] 1.25% | [5] 3.9% | [6] 19.1%

O=C(O)c1ccc(F)c([N+](=O)[O-])c1
inactive: [1] 7.15% | [2] -16.6% | [3] 17.4% | [4] -22.6% | [5] -11.6% | [6] 12.4%

O=C(O)C(C1=CCCCC1)C1(O)CCCCC1 (stereo unspecified)
inactive: [1] -9.15% | [2] -5.45% | [3] 17.6% | [4] -5.85% | [5] -0.65% | [6] 12.7%

CCCCCCCCCCCCOP(=O)(O)OP(=O)(O)OCC1OC(n2ccc(N)nc2=O)CC1O (stereo unspecified)
inactive: [1] 27.9% | [2] 21.5% | [3] 27.6% | [4] 17.1% | [5] 22.1% | [6] 18.2%

From PubChem BioAssay (NCI)
